Rows were chosen to be rich in hits. Some 4.7% of all compounds tested hit in one or more screens of this group.
DRD3 antagonist: D3 dopamine receptor (human) antagonism; D3R cells, DiscoveRx beta-arrestin luminescence, antagonist mode; active compounds read low; max response, negative = inhibition, %; 360,000 compounds, 2.5% hits; in the data active = max response below about -50%; inconclusive = no clear call, values can overlap the other calls; note: % is set by controls: 0 for no effect and ±100 for the full control effect
Target sequence (P35462 whole entry, looked up): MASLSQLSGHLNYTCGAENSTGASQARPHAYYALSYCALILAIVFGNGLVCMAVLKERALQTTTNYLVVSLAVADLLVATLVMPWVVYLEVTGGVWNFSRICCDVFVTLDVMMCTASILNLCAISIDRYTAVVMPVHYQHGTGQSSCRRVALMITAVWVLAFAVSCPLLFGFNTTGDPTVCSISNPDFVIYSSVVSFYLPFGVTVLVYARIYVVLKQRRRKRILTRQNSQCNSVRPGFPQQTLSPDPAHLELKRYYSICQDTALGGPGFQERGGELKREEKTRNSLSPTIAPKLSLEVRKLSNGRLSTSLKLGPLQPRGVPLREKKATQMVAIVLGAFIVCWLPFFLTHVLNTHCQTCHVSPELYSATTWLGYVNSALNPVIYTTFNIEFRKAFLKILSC
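Cells expressing the human receptor were seeded at 1500 cells/well, incubated overnight at 37 degrees C in 5% CO2, then exposed to library compounds with dopamine controls for 90 minutes at 37 degrees C before luminescent detection.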
HepG2 viability: HepG2 cytotoxicity, counter-screen for TGF-b inhibitors. HepG2 CAGA-GFP viability, ATP luminescence, 18 h. Potency, µM (titrated, usually from 46.1 µM), inactives show at the highest dose activity change, negative = cytotoxicity, most hits filed as cytotoxic. 410,000 compounds, 0.76% hits. AID 588856; note: potency is the fitted concentration of half-maximal effect
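CellTiter-Glo luminescence gave cytotoxicity after 18 hours at 37 degrees C. The cells were HepG2 CAGA-GFP in 1% FBS DMEM, stimulated with 500 pg/mL TGF-beta after compound addition. %Activity was normalised to no-cell wells (complete cell-killing) and DMSO (no toxicity), and curves were fitted and classified.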
DRD3 agonist: activates the human D3 dopamine receptor; P35462; D3R DiscoveRx beta-arrestin cells, luminescence, 90 min; 410,000 compounds, 0.58% hits; max activation, %; in the data active = max activation above about 30%; note: 0% is about no effect
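Agonist-mode cell screen: cells plated at 1500/well and incubated overnight at 37 °C, then exposed to library compounds for 90 min at 37 °C. Detection reagent was added for 30–60 min at room temperature, and luminescence was read.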
ATXN2 expr inh: ATXN2 expression inhibition; 360,000 compounds, 0.72% hits; AID 1745845; Potency, µM (titrated, usually from 57 µM), for inactives: at the top dose activity change, negative = inhibition, actives largely listed as inhibitors; HEK-293 ATXN2-luciferase reporter, luminescence, 24 h; note: potency is the fitted concentration of half-maximal effect; % is set by controls: 0 for no effect and ±100 for the full control effect; nearly all actives have a fitted effect of over 55% in size
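qHTS (up to 57 uM final) was run with 24 h compound exposure of reporter cells at 37 °C. Each well was multiplexed: SteadyGlo luminescence measured ATXN2-luciferase expression after a fluorogenic Gly-Phe-AFC viability readout (25 uM final).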
TGFb SMAD3 inh: blocks TGF-b signaling | HepG2 CAGA-GFP TGF-b/SMAD3 reporter, GFP fluorescence, 18 h; TGF-beta stimulated, 500 pg/mL final | Potency, µM (titrated, usually from 46.1 µM), for the others: top-dose activity, negative = inhibition, hits mostly inhibitors | 410,000 compounds, 1.2% hits | AID 588855; note: potency is the fitted concentration of half-maximal effect; % is set by controls: 0 for no effect and ±100 for the full control effect; nearly all actives have a fitted effect of over 65% in size
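Using HEPG2 CAGA-GFP reporter cells at 1000 cells/well, we pinned test compounds, stimulated with recombinant TGF-beta (500 pg/mL final) and measured total well GFP after 18 h.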
ATXN viability: viability counter-screen for ATXN expression inhibitors; 400,000 compounds, 0.49% hits; S2 cells (HEK-293 line with an ATXN2-luciferase reporter) viability, CellTiter-Fluor protease fluorescence, 24 h; Potency, µM (series often up to 56.7 µM), most hits filed as cytotoxic; note: potency is the fitted concentration of half-maximal effect; nearly all actives have a fitted effect of over 40% in size
* = called active by the depositor; i = inactive; ? = inconclusive; · = no result shown; ! = repeats disagree; [ ] = remark or other dose. Unless noted, calls come from the whole dose curve; as a rule, active = well fitted curve in the direction sought with a large enough effect; inconclusive = small, poorly fitted or top-dose-only effect, or another doubt; inactive = no such curve, though single readings can be large; an effect the other way counts as inactive or inconclusive.

SMILES	DRD3 antagonist	HepG2 viability	DRD3 agonist	ATXN2 expr inh	TGFb SMAD3 inh	ATXN viability
COc1cccc(CNC(=O)c2cccc(-n3c(C)nc4cccnc43)c2)c1OC	·	6%	0	·	-21%	·
O=C(Cn1nc(C(F)(F)F)c2c1CCCC2)NC1CCCC1	-55*	-10%	-5	1%	-4%	i
COc1cccc(/C=C/c2cnc3ccccc3n2)c1OC	·	-26%	·	·	10%	·
CCOc1ccc(/C=C2\CCC(C3CCCC3)C2=O)cc1 (centres undefined)	5	5%	6	47%	21%	i
NS(=O)(=O)c1ccc(Nc2ccc([N+](=O)[O-])c3nonc23)cc1	?	-21%	-18	·	?	?
O=C(Nc1c(Cl)cc([N+](=O)[O-])cc1Cl)c1cc(Cl)ccc1O	·	-63%	·	·	1.3µM*	·
COc1cc(OC)cc(C(=O)N[C@@H](CCSC)c2nc3ccccc3[nH]2)c1	-56*	-5%	-7	·	-7%	i
CC1(C)CC(=O)C(C=Nc2ccc(N)cc2)=C(O)C1	-1	-7%	5	-10%	-6%	?
S=C(NCc1ccccc1)N1CCCCC1	-25	-17%	-2	·	-5%	i
CCOC(=O)c1cn(CC(=O)Nc2ccccc2C(=O)OCC)nn1	-72*	-5%	-6	10%	-10%	i
CCc1ccc(/C=C2\SC(=S)N(CCCC(=O)Nc3ccccn3)C2=O)cc1	0	11%	9	4.5µM*	?	?
CC(C)C[C@H]1CNC(=S)N1CC1CCN(CCCC2CCCC2)CC1	-63*	-27%	-44	-8%	?	i
O=C(CSc1nc2c(sc3ccccc32)c(=O)n1CCCN1CCCC1)NCC1CCCO1 (centres undefined)	-57*	-27%	0	·	0%	·
C=CCn1c(O)c(N=NC(=S)Nc2cccc(OC)c2)c2ccccc21	-14	-23%	9	-42%	-25%	i
Cc1c(C(=O)N2CCCC2)sc2ncnc(NCCc3ccccn3)c12	·	·	·	·	·	i
CC(CN1CCN(CCOCCO)CC1)CN1c2ccccc2Sc2ccc(Cl)cc21 (centres undefined)	-117*	13µM*	-7	·	?	?
Cn1c2ccc(F)cc2c2nnc(SCC(=O)Nc3cccc(O)c3)nc21	6	-8%	34*	0%	-2%	i
CCOc1c2ccc(C(=O)NCCc3cccs3)cc2nn1CC	1	3%	-25	35%	-4%	i
O=c1[nH]c(CN2CCN(Cc3ccccc3)CC2)nc2scc(-c3ccccc3)c12	-82*	0%	-41	-22%	-28%	i
COc1ccc(CCNc2oc(Cc3cccc4ccccc34)nc2C#N)cc1OC	-60*	-8%	5	?	?	?
O=C(NNc1nc2ccc(F)cc2s1)c1cccc(F)c1	2	-59%	-12	-29%[11.3 µM]	13µM*	?
COc1ccc(CCC(=O)N2c3ccccc3N=C(c3ccc(C(F)(F)F)cc3)C2C(=O)NC(C)C)cc1 (centres undefined)	0	·	86*	·	·	·
COc1ccc(-c2onc(C)c2-c2cnn(-c3ccccc3)c2)c(O)c1C	?	-15%	2	-3%	8%	i
O=C1CC(O)(C(F)(F)F)Oc2c1ccc1ccccc21 (centres undefined)	9	10µM*	13	-12%	16µM*	i
N#Cc1ccc(OC(=O)c2cc(-c3ccc(Cl)cc3)on2)cc1	·	-18%	-8	-4%	-12%	i
SMILES	DRD3 antagonist	HepG2 viability	DRD3 agonist	ATXN2 expr inh	TGFb SMAD3 inh	ATXN viability
CCOc1cc(/C=C(\C#N)C(=O)Nc2ccc(C)cc2)ccc1OCc1cc(=O)n2nc(CC)sc2n1	·	-1%	48*	0%	-8%	i
O=C(C[N+]1(CC(O)c2ccccc2)CCCCC1)c1ccccc1 (centres undefined)	·	23%	·	·	17%	·
Cc1cc(C)cc(Nc2cc(-c3ccccc3)nc(C)n2)c1	·	-44%	22	-27%	?	?
COc1ccc(C(=O)NC2CC2)cc1OC1CCN(Cc2ccccc2)CC1	-5	1%	-2	-6%	0%	i
O=C(COc1ccc(F)cc1)OCc1cc(=O)n2nc(-c3cccs3)sc2n1	·	-6%	-6	-2%	-26%	i
Cc1cc(C)c(Cn2c(C(O)c3ccccc3)nc3ccccc32)c(C)c1 (centres undefined)	·	-39%	-7	?	16µM*	?
CC(=O)c1cc(C#N)c(Oc2ccc(Cl)cc2Cl)nc1C	-56*	-2%	3	-7%	8%	i
Cc1ccccc1NC(=O)Nc1nnc([C@@H]2C[C@H](O)[C@@H](CO)O2)s1	0	-25%	54*	7%	-11%	i
CC(CC=O)CCCC(C)(C)O (centres undefined)	·	·	-12	·	·	·
Cc1c(N=Nc2ccc(O)cc2)c(=O)n(-c2ccccc2)n1C	-30	3%	3	-7%	8%	?
COc1ccc(Br)cc1C1NC(c2ccc3c(c2)OCO3)=CC(c2ccccc2O)N1 (centres undefined)	·	-32%	·	·	?	·
COc1ccc(OC)c(-c2csc(NC(=O)Cc3ccccc3)n2)c1	4	2%	-6	5%	?	?
Cc1cccc(C)c1NC(=O)c1ccc([N+](=O)[O-])s1	-29	-88%	-7	·	?	i
COc1ccc(OC)c(/C(O)=C/C(=O)C(=O)Nc2ccccc2OC)c1	-67*	-4%	8	6%	-12%	i
COC(=O)CC1Oc2ccc(Cl)cc2-n2cc(-c3ccc(F)cc3)nc21 (centres undefined)	·	1%	50*	-5%	?	i
COc1cc(=O)n2c(c1C(=O)N(C)Cc1ccsc1)CCN(Cc1cnn(C)c1C)CC2	·	·	·	·	·	i
CCOC(=O)CSc1nc2cc3c(cc2c(=O)n1CCCCCC(=O)NCc1ccc(OC)cc1)OCO3	·	9%	9	·	-30%	·
C=CCc1cccc(/C=N/NC(=O)CCC(=O)Nc2ccc(C)cc2)c1O	-11	-39%	-9	14µM*	-42%	i
CC(=O)Nc1cccc(N2C(=O)CC(N3CCC(C(=O)N4CCCCC4)CC3)C2=O)c1 (centres undefined)	-59*	0%	4	4%	7%	i
O=C(NC(=S)Nc1ccccc1N1CCCCC1)c1ccco1	34	-42%	2	19%	11µM*	i
Cc1c(C(=O)OC(C)C)sc(NC(=O)C2c3ccccc3Oc3ccccc32)c1C(=O)OC(C)C	·	-15%	-8	21%	-13%	i

Bioassay records as filed in PubChem.
